Reference: PubChem BioAssay (NCATS)
Results filed as inconclusive are left out. Active and inactive are the calls of the source. Calls come from the whole dose curve; as a rule, active = well fitted cell-killing curve with a large enough effect; inconclusive = small, poorly fitted or top-dose-only effect, or effect the other way; inactive = flat fitted curve, though single readings scatter.

What was measured:
Test in all cases: Primary qHTS to identify gynecologic anti-cancer compounds using libraries of approved drugs and bioactive compounds (AID 1345084); note: nearly all actives have a fitted effect of over 55% in size
Settings in all cases: Gynecologic cancer cell panel viability, ATPlite luminescence, 48 h; series mostly up to 57.5 µM
OV90 = test system: OV90
Summary of the method: (§1)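 Luminescence from the ATPlite ATP-monitoring reagent indicates viable cell number; lower signal means cytotoxicity. Cells received compound 16 h after seeding and were exposed for 48 h across five concentrations.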

PA-1 = test system: PA-1
Summary of the method: as §1

SKOV3 = test system: SKOV3
Summary of the method: as §1

Tov-21-G = test system: Tov-21-G
Summary of the method: as §1

Tov112D = test system: Tov112D
Summary of the method: as §1

Measured: Potency

O=C(Nc1ccc2[nH]c(=O)oc2c1)C(=O)N1CCC(Cc2ccc(F)cc2)CC1
inactive: all assays above

C=CC(C)(C)c1[nH]c2ccccc2c1C[C@@H]1NC(=O)[C@H](C)NC1=O
inactive: all assays above

CC(C)=CCCC1(C)C2CCC1(C)C(O)C2 (stereo not given)
inactive: all assays above

O=C1Nc2ccccc2-c2nc3ccccc3c(=O)n2-c2c(O)cccc21
inactive: all assays above

CO[C@H]1O[C@@H]2O[C@@]3(C)CCC4[C@H](C)CCC([C@H]1C)[C@]42OO3 (stereo not given in full)
inactive: all assays above

O=C(C1CCCCC1)N(CCN1CCN(c2ccccc2O)CC1)c1ccccn1
inactive: all assays above

CC1=C2C[C@@]3(C)C(CCC[C@@H]3C)C(O)C2OC1=O (stereo not given in full)
inactive: all assays above

COC(=O)c1cc2c(C(F)(F)F)cc(-c3ccccc3)cc2n1O
inactive: all assays above

CC(=O)OC1C(OC(=O)c2ccccc2)C2C(C)(C)CCC(OC(C)=O)C2(C)C23CCC(C)(C2)C(=O)CC13 (stereo not given)
inactive: all assays above

O=C(Nc1ccc(Cl)cc1)Nc1cccc(-c2cccc(N3CCCC3)n2)c1
inactive: all assays above

CCOc1ccc(-n2c(C(C)N(Cc3cccnc3)C(=O)Cc3ccc(F)c(C(F)(F)F)c3)nc3ncccc3c2=O)cc1 (stereo not given)
inactive: all assays above
